Assay outcomes from PubChem BioAssay.
D3 ag – qHTS of D3 Dopamine Receptor Agonist: qHTS. D(3) dopamine receptor (Homo sapiens), P35462. max activation, %. D3R DiscoveRx beta-arrestin cells, luminescence, 90 min. 410,000 compounds, 0.58% hits; in the data active = max activation above about 30%; note: 0% is about no effect
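Agonist mode: compounds and dopamine controls were applied to plated cells for 90 min at 37 degrees C after an overnight attachment at 1500 cells/well. Luminescent read-out followed 30 - 60 minutes at room temperature with DiscoveRx detection reagent.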
D3 antag – qHTS of D3 Dopamine Receptor Antagonist: qHTS; D(3) dopamine receptor (Homo sapiens), P35462; D3R cells, DiscoveRx beta-arrestin luminescence, antagonist mode; stronger effect = lower value; max response, negative = inhibition, %; 360,000 compounds, 2.5% hits; AID 652054, 2013; in the data active = max response below about -50%; inconclusive = no clear call, values can overlap the other calls; note: % is set by controls: 0 for no effect and ±100 for the full control effect
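Cells expressing the human receptor were seeded at 1500 cells/well, incubated overnight at 37 degrees C in 5% CO2, then exposed to library compounds with dopamine controls for 90 minutes at 37 degrees C before luminescent detection.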
D1 PAM – Potentiators of Human D1 Dopamine Receptor: qHTS. D(1A) dopamine receptor (Homo sapiens), P21728. HEK293 TREx D1 cells, calcium flux, dopamine EC20 potentiation. potentiation, % at 10 µM. 360,000 compounds, 0.036% hits; in the data active = potentiation above about 30%; note: 0% is about no effect
Target sequence (P21728 whole entry, looked up): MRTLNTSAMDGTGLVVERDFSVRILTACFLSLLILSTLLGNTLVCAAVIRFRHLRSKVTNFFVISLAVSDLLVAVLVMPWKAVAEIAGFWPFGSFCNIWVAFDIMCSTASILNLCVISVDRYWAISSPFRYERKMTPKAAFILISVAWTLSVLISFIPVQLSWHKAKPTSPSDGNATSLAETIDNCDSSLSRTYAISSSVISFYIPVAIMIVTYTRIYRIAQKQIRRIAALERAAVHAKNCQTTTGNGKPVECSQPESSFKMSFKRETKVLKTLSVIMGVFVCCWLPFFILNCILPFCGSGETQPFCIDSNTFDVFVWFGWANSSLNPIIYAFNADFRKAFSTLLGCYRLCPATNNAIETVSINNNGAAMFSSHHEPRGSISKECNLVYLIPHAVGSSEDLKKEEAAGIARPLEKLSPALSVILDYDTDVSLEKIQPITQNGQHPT
D1 antagonist – Antagonist of Human D 1 Dopamine Receptor: qHTS | D(1A) dopamine receptor (Homo sapiens), P21728 | HEK293 TREx D1 cells, calcium flux, dopamine EC80; stronger effect = lower value | activity change, negative = inhibition, % at 10 µM | 360,000 compounds, 3.2% hits | AID 504652, 2011; in the data active = activity change below about -30%; note: % is set by controls: 0 for no effect and ±100 for the full control effect
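Inducible Hek293 Trex D1 cells (tetracycline, overnight, 30 C). Calcium dye 30–90 min RT. Antagonist mode: EC80 dopamine added after 180 s compound read.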
D1 ag – Allosteric Agonists of the Human D1 Dopamine Receptor: qHTS | D(1A) dopamine receptor (Homo sapiens), P21728 | HEK293 T-REx D1 cells, calcium flux, agonist mode | 360,000 compounds, 1% hits | activation, % at 2 µM; in the data active = activation above about 30%; note: 0% is about no effect
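Agonism was scored from calcium flux recorded over 180 s (1 read/s) after pintool compound addition, following a 10-cycle baseline. Cells were inducible force-coupled HEK293 TREx D1, plated overnight at 30 C and loaded with no-wash calcium dye.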
* = called active by the depositor; ? = inconclusive; . = no result given. This is a sample that favours compounds with a hit; in the whole collection about 6% have one here.

SMILES | D3 ag | D3 antag | D1 PAM | D1 antagonist | D1 ag
CC(Oc1cc2oc(=O)c3c(c2cc1Cl)CCC3)C(=O)NC1CC(C)(C)NC(C)(C)C1 (stereo unspecified) | -0.5 | 6.8 | -1.5 | 38.5 | 3.6
Cc1ccc(OCC(=O)Nc2ccc(S(=O)(=O)N(C)C3CCN(C)CC3)cc2)c(C)c1 | -7.0 | 1.0 | -11.4 | -24.0 | 19.7
COc1ccc2c3c(cccc13)C(=O)CC2 | -8.6 | -1.0 | -10.4 | 0.3 | 52.0*
COc1ccc(OC)c(NC(=O)C(=O)N/N=C/c2ccccc2[N+](=O)[O-])c1 | -3.2 | -10.0 | -6.7 | -34.5* | -0.5
COc1ccc(-n2ncc(S(=O)(=O)c3ccccc3)c2-c2ccc(Cl)cc2)cc1 | -0.9 | 22.4 | -4.2 | -44.0* | 9.6
COc1ccc(N2CCN(c3nc(NCCc4ccc(OC)c(OC)c4)nc(OC)n3)CC2)cc1 | 38.4* | 58.4 | -9.8 | -16.2 | 1.7
Cc1ccc(S(=O)(=O)N2CCN(C(=O)CSc3ncn[nH]3)CC2)cc1 | -7.2 | 9.5 | -2.1 | -14.5 | 1.5
CCN(CC)C(=O)c1cc(S(=O)(=O)N2CCCCC2)c[nH]1 | -1.9 | -21.8 | -3.1 | -35.7* | 7.9
COc1cc(C=C2CCC/C(=C\c3ccc(O)c(OC)c3)C2=O)ccc1O | 4.6 | . | . | . | .
Cc1ccc(NC(=O)Cn2cc(S(=O)(=O)c3ccc(F)cc3)c(=O)c3cc4c(cc32)OCO4)cc1 | 5.9 | . | -2.2 | 2.0 | 1.1
Cc1occc1C(=O)N/N=C/C1=C(N2CCOCC2)C(=C/c2ccc(Cl)cc2Cl)/CC1 | 6.8 | 8.7 | . | . | .
Cc1ccc(-c2nc3sc(CCNC(=O)c4ccco4)c(C)n3n2)cc1 | 40.3* | . | -2.2 | . | -0.3
CCCC[N+](C)(C)CCC(=O)NC(C)(C)CS(=O)(=O)[O-] | 10.5 | -9.3 | -5.0 | -33.9* | 2.9
O=C(NCCN1CCN(c2ccccc2)CC1)c1cccn2c(=O)c3ccccc3nc12 | -0.3 | 10.0 | -2.0 | -11.2 | 1.7
CC1=C(C(=O)OC(C)C)C(c2ccncc2)n2ncnc2N1 (stereo unspecified) | 2.2 | 24.1 | -2.0 | -11.5 | 2.3
CN1CCN(Cc2c(C(=O)N/N=C/c3cccc(Br)c3)nnn2-c2nonc2N)CC1 | 1.5 | -9.6 | -4.0 | -5.5 | 7.2
CCC(CC)CC1CN2CCc3cc(OC)c(OC)cc3C2CC1(O)CC (stereo unspecified) | -6.6 | -23.8 | . | . | .
c1ccc(NC2=NCCN2CCCC2CCCC2)cc1 | -62.5 | ? | -6.7 | 11.0 | 2.1
COc1cccc(C(C(=O)NC2CCCC2)N(C(=O)c2ccco2)c2ccccc2F)c1OC (stereo unspecified) | -5.8 | 9.5 | 1.1 | -1.0 | -0.9
Cc1ccc(C(=O)Nc2ccon2)cc1S(=O)(=O)N1CCOCC1 | 32.3* | 15.0 | 0.1 | 0.4 | -0.2
CCN1CCN(Cc2ccc(OCc3ccccc3)c(OC)c2)CC1 | -9.2 | -18.9 | -3.5 | 7.3 | 0.9
Cc1cc(N2CCN(C(C(=O)NC3CCCC3)C(C)C)CC2)c2ccccc2n1 (stereo unspecified) | -14.4 | -5.6 | . | . | .
CCCCn1c(N)c(N(CC(C)C)C(=O)CCS(=O)(=O)c2ccc(C)cc2)c(=O)[nH]c1=O | -14.7 | 0.0 | -1.9 | 10.0 | 2.1
CC(=O)Nc1ccc(/C=C/c2nc3ccccc3o2)cc1 | -10.7 | -18.7 | -5.2 | -9.1 | 3.7
Cc1ccc(S(=O)(=O)/N=C2/C=C(Sc3ncn[nH]3)C(=O)c3ccccc32)cc1 | -22.4 | -104.1* | 4.0 | 24.0 | 6.4
SMILES | D3 ag | D3 antag | D1 PAM | D1 antagonist | D1 ag
CCOc1cc(C(=O)N2CCN(C/C=C/c3ccccc3)CC2)cc(OCC)c1OCC | 4.1 | 15.7 | -5.8 | 7.7 | 2.0
CCc1c(-c2cccc(Cl)c2)ncn1Cc1cccc(-c2ccccc2)c1 | -2.5 | -5.6 | . | . | .
COc1ccc(C)cc1N(CC(=O)N/N=C/c1ccccc1C(=O)O)S(=O)(=O)c1ccccc1 | -2.3 | -16.2 | -3.3 | 17.5 | -1.8
COc1ccccc1Cn1c(C)c(C(=O)NCc2cccc(C)c2)sc1=O | -3.9 | -57.5* | . | . | .
Clc1ccc(N2CCN(Cc3ccc(Br)o3)CC2)cc1 | -22.2 | -52.3* | -7.5 | -3.4 | 0.9
COc1ccc(CCNCc2c(OC)ccc3ccccc23)cc1OC | -5.6 | -16.0 | -1.2 | -28.1 | 37.8*
CC/C(=N\Nc1ccc([N+](=O)[O-])cc1[N+](=O)[O-])c1ccc(O)cc1 | 2.3 | -12.3 | -7.8 | -34.1* | -0.6
O=C(NC(c1ccc(-c2ccccc2)cc1)c1cnccn1)C1CCN(Cc2ccc(Oc3ccccc3)cc2)CC1 (stereo unspecified) | -20.2 | -54.1* | . | . | .
C=C1CC2C3CCC4=CC(=O)C=C[C@]4(C)[C@@]3(F)[C@@H](O)C[C@]2(C)[C@@]1(O)C(=O)COC(C)=O (stereo partly specified) | -7.3 | . | . | . | .
CCSc1c(C(=O)NC)ccc2c1C(=O)c1ccccc1C2=O | -11.2 | ? | -6.8 | 4.3 | 0.0
Cc1ccc(CCNc2ncnc3onc(-c4ccc(Cl)cc4)c23)cc1 | 1.5 | . | 0.6 | -10.6 | 2.8
COCCNC(=O)CCCn1c(SCc2ccccc2Cl)nc2c(sc3ccccc32)c1=O | -22.2 | . | 1.0 | -5.8 | 22.6
COc1ccc(C(CNC(=O)c2cc3c(s2)CCC(C)C3)N2CCOCC2)cc1 (stereo unspecified) | -28.1 | -103.2* | -2.2 | -23.1 | 1.1
CC1CCN(C(=O)c2cc(-c3ccc4c(c3)OCO4)on2)CC1 | 5.5 | 7.8 | 5.7 | -33.2* | 2.8
CCOc1ccc(S(=O)(=O)Nc2ccc(C(=O)N3CC(C)OC(C)C3)cc2)cc1 (stereo unspecified) | -7.9 | -8.3 | 4.1 | 1.6 | 30.8*
Cc1ccc(C(C)C)c(OCCNCc2ccccc2)c1 | 2.8 | -7.8 | 5.7 | 14.1 | 53.1*
Nc1c2c(nc3ccn(-c4ccccc4)c(=O)c13)CCCCC2 | -9.4 | -25.9 | -10.4 | -35.4* | 0.3
O=C(COC(=O)CCN1C(=O)C2CC=CCC2C1=O)Nc1ccc(Cl)cc1F (stereo unspecified) | 3.0 | 9.2 | . | 0.2 | 6.7
COc1ccc(CC(=O)Nc2ccc(F)c(S(=O)(=O)N3CCOCC3)c2)cc1 | 0.4 | 2.4 | . | . | .
CCOc1ccc(/C=C2\SC(=O)N(CCNC(=O)C3COc4ccccc4O3)C2=O)cc1OC (stereo unspecified) | 49.7* | 105.0 | -0.2 | 1.4 | 5.1
C=C1C(=O)O[C@@H]2[C@H]1CC[C@H](C)[C@]1(O)CCC(=O)[C@@]21C | 2.0 | -2.9 | -3.3 | 2.3 | 2.7
Oc1c(C(c2ccccn2)N2CCCCC2)cc(Cl)c2cccnc12 (stereo unspecified) | -21.5 | -76.3* | 5.8 | -0.3 | 1.6
CCCCn1cc(S(=O)(=O)c2ccc(OC)cc2)c(=O)c2cc(F)c(F)cc21 | -0.6 | . | 0.5 | -38.8* | -0.7
C=CCc1ccc(OCC(O)CN2CCC(Cc3ccccc3)CC2)c(OC)c1 (stereo unspecified) | -17.4 | -23.8 | -8.3 | -10.9 | 14.2
